According to the supplement of paper PMC10382584, “Macrocyclization of linear molecules by deep learning to facilitate macrocyclic drug candidates discovery” (Nature Communications, 2023):

The targets below were run with Cc1cnc(Nc2ccc(OCCN3CCCC3)cc2)nc1Nc1cccc(S(=O)(=O)NC(C)(C)C)c1 [Fedratinib] (assay: percent of DMSO control binding (KINOMEscan); higher = weaker binding / less inhibition; extreme values may be limits of the assay). Conditions: concentration: 100 nM.

Sequence of UniProt Q9H4A3 (Q9H4A3 whole entry, looked up): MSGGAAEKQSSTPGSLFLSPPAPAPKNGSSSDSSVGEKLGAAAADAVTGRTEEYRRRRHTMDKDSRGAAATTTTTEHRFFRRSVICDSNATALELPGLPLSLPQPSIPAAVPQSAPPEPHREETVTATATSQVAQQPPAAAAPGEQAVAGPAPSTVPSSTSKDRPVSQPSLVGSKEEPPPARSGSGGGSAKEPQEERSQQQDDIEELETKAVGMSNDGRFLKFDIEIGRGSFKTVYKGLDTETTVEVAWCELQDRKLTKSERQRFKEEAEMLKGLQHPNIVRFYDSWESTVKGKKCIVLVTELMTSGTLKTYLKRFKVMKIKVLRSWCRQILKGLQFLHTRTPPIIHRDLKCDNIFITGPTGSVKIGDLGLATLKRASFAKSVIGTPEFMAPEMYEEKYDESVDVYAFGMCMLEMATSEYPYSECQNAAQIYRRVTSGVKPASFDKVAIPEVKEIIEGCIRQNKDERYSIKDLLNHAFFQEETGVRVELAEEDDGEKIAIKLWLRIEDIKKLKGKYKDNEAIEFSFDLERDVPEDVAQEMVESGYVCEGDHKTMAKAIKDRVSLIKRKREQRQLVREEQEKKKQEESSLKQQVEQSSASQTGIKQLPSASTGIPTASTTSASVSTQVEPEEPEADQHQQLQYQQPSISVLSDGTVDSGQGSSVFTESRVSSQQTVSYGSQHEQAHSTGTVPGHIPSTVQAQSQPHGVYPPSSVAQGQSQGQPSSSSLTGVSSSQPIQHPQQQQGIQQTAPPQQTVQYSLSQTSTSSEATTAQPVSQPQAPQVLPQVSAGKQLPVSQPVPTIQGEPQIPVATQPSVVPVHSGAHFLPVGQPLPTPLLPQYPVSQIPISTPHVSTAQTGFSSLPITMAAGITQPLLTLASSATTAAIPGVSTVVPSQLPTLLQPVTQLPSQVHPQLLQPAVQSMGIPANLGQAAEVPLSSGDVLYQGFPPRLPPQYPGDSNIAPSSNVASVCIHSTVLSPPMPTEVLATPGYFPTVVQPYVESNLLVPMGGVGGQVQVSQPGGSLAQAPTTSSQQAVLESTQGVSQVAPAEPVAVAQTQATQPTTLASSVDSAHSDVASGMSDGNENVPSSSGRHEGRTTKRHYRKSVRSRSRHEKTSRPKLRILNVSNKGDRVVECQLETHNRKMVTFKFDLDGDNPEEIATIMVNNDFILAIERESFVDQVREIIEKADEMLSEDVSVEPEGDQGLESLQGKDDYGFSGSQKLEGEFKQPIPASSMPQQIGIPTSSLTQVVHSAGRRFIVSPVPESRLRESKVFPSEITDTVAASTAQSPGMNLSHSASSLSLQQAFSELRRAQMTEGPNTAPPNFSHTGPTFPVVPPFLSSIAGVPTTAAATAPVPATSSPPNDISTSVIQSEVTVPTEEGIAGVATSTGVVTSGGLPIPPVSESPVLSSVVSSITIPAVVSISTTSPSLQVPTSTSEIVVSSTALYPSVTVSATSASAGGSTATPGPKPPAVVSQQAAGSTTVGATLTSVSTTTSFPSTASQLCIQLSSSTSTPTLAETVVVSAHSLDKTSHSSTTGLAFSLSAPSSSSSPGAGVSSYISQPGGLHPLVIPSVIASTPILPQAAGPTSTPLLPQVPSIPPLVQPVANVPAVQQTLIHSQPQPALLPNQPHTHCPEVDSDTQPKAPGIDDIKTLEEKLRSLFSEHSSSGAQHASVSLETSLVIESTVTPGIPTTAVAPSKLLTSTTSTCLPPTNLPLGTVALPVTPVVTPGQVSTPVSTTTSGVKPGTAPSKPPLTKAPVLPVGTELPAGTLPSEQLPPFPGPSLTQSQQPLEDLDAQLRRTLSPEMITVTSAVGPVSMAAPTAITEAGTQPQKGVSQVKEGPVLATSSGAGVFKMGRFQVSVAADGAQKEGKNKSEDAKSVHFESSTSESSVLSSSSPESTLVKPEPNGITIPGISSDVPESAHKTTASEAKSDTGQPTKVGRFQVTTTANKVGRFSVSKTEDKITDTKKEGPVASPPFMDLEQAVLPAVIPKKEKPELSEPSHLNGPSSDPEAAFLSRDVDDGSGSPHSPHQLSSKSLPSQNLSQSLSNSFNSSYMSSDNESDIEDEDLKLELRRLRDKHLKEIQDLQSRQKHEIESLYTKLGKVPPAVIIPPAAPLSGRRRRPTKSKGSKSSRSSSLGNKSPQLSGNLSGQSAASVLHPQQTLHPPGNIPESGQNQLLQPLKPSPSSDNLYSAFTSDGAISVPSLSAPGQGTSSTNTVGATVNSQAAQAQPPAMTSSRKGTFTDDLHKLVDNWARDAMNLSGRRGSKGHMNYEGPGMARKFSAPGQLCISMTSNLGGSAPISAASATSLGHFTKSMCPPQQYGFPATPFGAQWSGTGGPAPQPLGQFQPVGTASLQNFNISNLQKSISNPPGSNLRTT
Sequence of UniProt P54646 (P54646 whole entry, looked up): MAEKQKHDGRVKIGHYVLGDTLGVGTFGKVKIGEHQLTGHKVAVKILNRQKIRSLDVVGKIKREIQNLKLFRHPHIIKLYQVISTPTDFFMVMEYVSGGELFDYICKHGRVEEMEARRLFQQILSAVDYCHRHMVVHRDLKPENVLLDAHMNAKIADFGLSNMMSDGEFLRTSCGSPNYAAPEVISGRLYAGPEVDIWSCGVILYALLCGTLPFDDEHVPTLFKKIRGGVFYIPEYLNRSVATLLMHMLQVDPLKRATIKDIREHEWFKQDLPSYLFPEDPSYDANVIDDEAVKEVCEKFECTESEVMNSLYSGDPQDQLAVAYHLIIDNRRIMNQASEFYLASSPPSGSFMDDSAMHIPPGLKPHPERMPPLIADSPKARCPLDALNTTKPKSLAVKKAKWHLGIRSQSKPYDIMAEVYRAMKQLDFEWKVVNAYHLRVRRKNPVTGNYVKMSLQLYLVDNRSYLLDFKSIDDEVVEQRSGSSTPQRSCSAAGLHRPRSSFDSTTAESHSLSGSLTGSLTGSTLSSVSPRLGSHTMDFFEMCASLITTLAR
Sequence of UniProt Q6P2M8 (Q6P2M8 whole entry): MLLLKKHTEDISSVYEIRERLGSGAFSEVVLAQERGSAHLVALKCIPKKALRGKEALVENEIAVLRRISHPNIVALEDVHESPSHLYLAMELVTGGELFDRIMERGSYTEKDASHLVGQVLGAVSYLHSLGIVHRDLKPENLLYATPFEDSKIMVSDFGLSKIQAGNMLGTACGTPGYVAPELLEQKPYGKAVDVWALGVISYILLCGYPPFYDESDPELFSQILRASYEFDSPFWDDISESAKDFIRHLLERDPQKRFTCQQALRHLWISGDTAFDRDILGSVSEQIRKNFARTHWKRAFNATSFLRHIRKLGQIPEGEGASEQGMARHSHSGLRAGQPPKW
Sequence of UniProt Q08345 (Q08345 whole entry): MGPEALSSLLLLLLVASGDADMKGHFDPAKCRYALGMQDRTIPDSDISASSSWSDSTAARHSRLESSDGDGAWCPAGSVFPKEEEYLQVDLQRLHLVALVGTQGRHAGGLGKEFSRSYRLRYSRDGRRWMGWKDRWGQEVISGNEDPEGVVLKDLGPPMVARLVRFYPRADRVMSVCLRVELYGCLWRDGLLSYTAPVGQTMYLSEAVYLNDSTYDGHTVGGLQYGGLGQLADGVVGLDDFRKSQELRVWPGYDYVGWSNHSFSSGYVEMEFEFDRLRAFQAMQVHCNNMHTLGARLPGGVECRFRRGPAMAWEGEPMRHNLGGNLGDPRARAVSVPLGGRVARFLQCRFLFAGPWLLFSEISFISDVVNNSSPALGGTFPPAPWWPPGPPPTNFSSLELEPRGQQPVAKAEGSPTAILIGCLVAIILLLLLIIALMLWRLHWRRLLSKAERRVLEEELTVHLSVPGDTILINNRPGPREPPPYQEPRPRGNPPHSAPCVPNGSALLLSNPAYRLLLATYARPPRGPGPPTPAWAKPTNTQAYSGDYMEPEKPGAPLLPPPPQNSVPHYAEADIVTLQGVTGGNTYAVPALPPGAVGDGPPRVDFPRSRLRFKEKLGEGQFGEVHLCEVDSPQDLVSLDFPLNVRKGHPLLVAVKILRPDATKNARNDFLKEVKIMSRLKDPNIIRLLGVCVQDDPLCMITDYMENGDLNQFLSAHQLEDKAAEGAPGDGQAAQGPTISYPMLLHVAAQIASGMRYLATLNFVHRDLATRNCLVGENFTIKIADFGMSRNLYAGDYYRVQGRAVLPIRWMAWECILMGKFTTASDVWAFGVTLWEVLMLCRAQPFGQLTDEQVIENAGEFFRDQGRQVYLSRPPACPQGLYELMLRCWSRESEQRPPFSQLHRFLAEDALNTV
Sequence of UniProt Q15418 (Q15418 whole entry, looked up): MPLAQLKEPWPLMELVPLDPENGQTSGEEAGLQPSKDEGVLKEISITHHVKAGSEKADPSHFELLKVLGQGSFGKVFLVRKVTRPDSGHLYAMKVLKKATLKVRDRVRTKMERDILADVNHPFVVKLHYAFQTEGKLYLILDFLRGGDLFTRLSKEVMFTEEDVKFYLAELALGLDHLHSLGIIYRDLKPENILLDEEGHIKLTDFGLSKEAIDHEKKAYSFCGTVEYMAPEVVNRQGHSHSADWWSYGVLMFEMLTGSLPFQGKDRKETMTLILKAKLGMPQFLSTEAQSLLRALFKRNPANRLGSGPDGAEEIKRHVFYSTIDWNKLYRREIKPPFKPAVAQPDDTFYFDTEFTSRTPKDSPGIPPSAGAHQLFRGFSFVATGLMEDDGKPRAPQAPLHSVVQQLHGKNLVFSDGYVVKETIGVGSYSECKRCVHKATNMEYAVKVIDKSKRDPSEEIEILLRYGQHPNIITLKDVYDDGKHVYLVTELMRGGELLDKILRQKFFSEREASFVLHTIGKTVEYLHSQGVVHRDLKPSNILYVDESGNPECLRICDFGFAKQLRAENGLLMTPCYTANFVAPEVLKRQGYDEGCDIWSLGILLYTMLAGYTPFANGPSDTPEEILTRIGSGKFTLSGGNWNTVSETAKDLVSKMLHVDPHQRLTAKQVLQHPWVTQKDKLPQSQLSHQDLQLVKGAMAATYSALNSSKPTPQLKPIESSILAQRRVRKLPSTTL

Target | percent of DMSO control binding [%]
EGFR(E746-A750del) (UniProt P00533) | 99
CDC2L5 (UniProt Q14004) | 78
PKNB(M.tuberculosis) | 61
DDR1 (UniProt Q08345) | 100
RSK1(Kin.Dom.2-C-terminal) (UniProt Q15418) | 93
WNK1 (UniProt Q9H4A3) | 100
CAMK1B (UniProt Q6P2M8) | 66
RSK4(Kin.Dom.1-N-terminal) | 70
AMPK-alpha2 (UniProt P54646) | 100
